Laboratory results from PubChem BioAssay (NCI).
This is part of a sample that, as a whole, favours compounds with a hit. Of some 83,000 tested, about 20% had one in any assay.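 A percent growth of 40 corresponds to 60% growth inhibition; 0 means no net growth; -100 means all cells died. Active threshold: below 10.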 The source made the active and inactive calls.

Columns and labels:
Assay in all cases: NCI-60 one-dose screen, 48 h (100 = growth as untreated, 0 = no growth, -100 = all killed)
Conditions in all cases: 10 µM unless noted
SR leukemia = tested on: SR leukemia
RPMI-8226 leukemia = tested on: RPMI-8226 leukemia
OVCAR-8 ovarian = tested on: OVCAR-8 ovarian
OVCAR-5 ovarian = tested on: OVCAR-5 ovarian
OVCAR-4 ovarian = tested on: OVCAR-4 ovarian
SK-OV-3 ovarian = tested on: SK-OV-3 ovarian
IGROV1 ovarian = tested on: IGROV1 ovarian
OVCAR-3 ovarian = tested on: OVCAR-3 ovarian
HS 578T breast = tested on: HS 578T breast
NCI/ADR-RES ovarian = tested on: NCI/ADR-RES ovarian
T-47D breast = tested on: T-47D breast
BT-549 breast = tested on: BT-549 breast
MDA-MB-435 melanoma = tested on: MDA-MB-435 melanoma
SW-620 colon = tested on: SW-620 colon
MCF7 breast = tested on: MCF7 breast
HCT-116 colon = tested on: HCT-116 colon
HCC-2998 colon = tested on: HCC-2998 colon
KM12 colon = tested on: KM12 colon

Measured: growth

Cc1nc(N)nc(SCc2ccccc2)c1Br
inactive: SR leukemia 74.4% | RPMI-8226 leukemia 81.1% | OVCAR-8 ovarian 89.9% | OVCAR-5 ovarian 111% | OVCAR-4 ovarian 86.2% | SK-OV-3 ovarian 84.2% | IGROV1 ovarian 82.7% | OVCAR-3 ovarian 107% | HS 578T breast 87.6% | NCI/ADR-RES ovarian 95.9% | T-47D breast 65.2% | BT-549 breast 76.4% | MDA-MB-435 melanoma 111% | SW-620 colon 104% | MCF7 breast 79.8% | HCT-116 colon 89% | HCC-2998 colon 117% | KM12 colon 98.6%

CN1C(=O)C2(NN=C(c3cccc4ccccc34)S2)c2ccccc21 (centres undefined)
inactive: SR leukemia 28.5% | RPMI-8226 leukemia 18.2% | OVCAR-8 ovarian 26.2% | OVCAR-5 ovarian 50.2% | OVCAR-4 ovarian 20% | SK-OV-3 ovarian 26.5% | IGROV1 ovarian 39.4% | OVCAR-3 ovarian 40.2% | HS 578T breast 51.1% | NCI/ADR-RES ovarian 29% | BT-549 breast 30.1% | MDA-MB-435 melanoma 57.8% | SW-620 colon 35.5% | MCF7 breast 24% | HCT-116 colon 14.8% | HCC-2998 colon 51.7% | KM12 colon 30.8%
active: T-47D breast 5.27%

COc1ccccc1S(=O)(=O)Nc1ccc2c3c(cc(-c4cnn(C)c4)nc13)C(=O)N2C
active: RPMI-8226 leukemia -4.77%
inactive: SR leukemia 46.1% | OVCAR-8 ovarian 47.1% | OVCAR-5 ovarian 54.1% | OVCAR-4 ovarian 51% | SK-OV-3 ovarian 14.8% | IGROV1 ovarian 18.4% | OVCAR-3 ovarian 34.1% | HS 578T breast 23.8% | NCI/ADR-RES ovarian 35.9% | T-47D breast 35.5% | BT-549 breast 62.6% | MDA-MB-435 melanoma 35.2% | SW-620 colon 63.2% | MCF7 breast 16.5% | HCT-116 colon 28.2% | HCC-2998 colon 48.2% | KM12 colon 38.2%

COc1ccc2c(c1)O/C(=C/c1ccc(OCC(=O)Nc3ccc(S(N)(=O)=O)cc3)cc1)C2=O
inactive: SR leukemia 79.1% | RPMI-8226 leukemia 91.3% | OVCAR-8 ovarian 98.6% | OVCAR-5 ovarian 103% | OVCAR-4 ovarian 102% | SK-OV-3 ovarian 102% | IGROV1 ovarian 111% | OVCAR-3 ovarian 104% | HS 578T breast 99.4% | NCI/ADR-RES ovarian 103% | T-47D breast 97.2% | BT-549 breast 99.6% | MDA-MB-435 melanoma 103% | SW-620 colon 107% | MCF7 breast 104% | HCT-116 colon 95.2% | HCC-2998 colon 105% | KM12 colon 99.5%

O=C1OC(N(Cc2ccc(Cl)cc2)c2ccccc2)c2ccccc21 (centres undefined)
inactive: SR leukemia 97.8% | RPMI-8226 leukemia 97.2% | OVCAR-8 ovarian 107% | OVCAR-5 ovarian 109% | OVCAR-4 ovarian 116% | SK-OV-3 ovarian 97.2% | IGROV1 ovarian 90.7% | OVCAR-3 ovarian 104% | HS 578T breast 108% | NCI/ADR-RES ovarian 105% | T-47D breast 89.2% | BT-549 breast 103% | MDA-MB-435 melanoma 109% | SW-620 colon 101% | MCF7 breast 94.9% | HCT-116 colon 97% | HCC-2998 colon 102% | KM12 colon 98.2%

COc1ccc(Cl)cc1NC(=O)c1cc2c([nH]1)-c1nc(NC(=O)C(C)C)sc1CC2
inactive: SR leukemia 77.9% | RPMI-8226 leukemia 93.7% | OVCAR-8 ovarian 107% | OVCAR-5 ovarian 128% | OVCAR-4 ovarian 109% | SK-OV-3 ovarian 78.1% | IGROV1 ovarian 77.1% | OVCAR-3 ovarian 103% | HS 578T breast 93.4% | NCI/ADR-RES ovarian 93.9% | T-47D breast 82.7% | BT-549 breast 105% | MDA-MB-435 melanoma 114% | SW-620 colon 101% | MCF7 breast 82.6% | HCT-116 colon 80% | HCC-2998 colon 101% | KM12 colon 94.6%

O=c1c2ccccc2[nH]n1Cc1ccc2c(c1)OCO2
inactive: SR leukemia 115% | RPMI-8226 leukemia 90.5% | OVCAR-8 ovarian 104% | OVCAR-5 ovarian 95.7% | OVCAR-4 ovarian 105% | SK-OV-3 ovarian 112% | IGROV1 ovarian 111% | OVCAR-3 ovarian 104% | HS 578T breast 103% | NCI/ADR-RES ovarian 113% | T-47D breast 88.9% | BT-549 breast 107% | MDA-MB-435 melanoma 105% | SW-620 colon 108% | MCF7 breast 90.8% | HCT-116 colon 99.9% | HCC-2998 colon 106% | KM12 colon 102%

CCOC(=O)C(C)(CSSCC(C)(NC(=O)c1ccc2ccccc2c1)C(=O)OCC)NC(=O)c1ccc2ccccc2c1 (centres undefined)
inactive: SR leukemia 61.2% | RPMI-8226 leukemia 93.4% | OVCAR-8 ovarian 90.6% | OVCAR-5 ovarian 127% | OVCAR-4 ovarian 104% | SK-OV-3 ovarian 107% | IGROV1 ovarian 93.3% | OVCAR-3 ovarian 110% | HS 578T breast 118% | NCI/ADR-RES ovarian 105% | T-47D breast 86.6% | BT-549 breast 138% | MDA-MB-435 melanoma 96.3% | SW-620 colon 96.5% | MCF7 breast 92.2% | HCT-116 colon 47% | HCC-2998 colon 119% | KM12 colon 107%
